This passage reports activity, negative = inhibition and AC50 results from PubChem BioAssay AID1851 (National Center for Advancing Translational Sciences (NCATS), 2009).

What is called AC50 is the concentration giving half of the maximal activity seen.

The whole screen tested about 16,000 compounds, of which about 5,700 (36%) were called active. Roughly 24% stayed inconclusive and do not appear here. The call rests on the fitted dose curve; in most records, active means well fitted curve in the direction sought with a large enough effect; inconclusive means small, poorly fitted or top-dose-only effect, or effect the other way; inactive means no such curve, though single readings can be large or run the other way. Some of the results follow.
On the % scale 0 is the no-effect control and ±100 the full control effect.

For the experiment, the target named is Cytochrome P450 1A2 (Homo sapiens) (UniProt P05177). Put plainly: Cytochrome panel assay with activity outcomes. As to conditions: recombinant CYP, pro-luciferin dealkylation, luminescence, p450-cyp1a2; series mostly up to 57.1 µM.
Sequence of Cytochrome P450 1A2 (Homo sapiens) (P05177 whole entry, looked up): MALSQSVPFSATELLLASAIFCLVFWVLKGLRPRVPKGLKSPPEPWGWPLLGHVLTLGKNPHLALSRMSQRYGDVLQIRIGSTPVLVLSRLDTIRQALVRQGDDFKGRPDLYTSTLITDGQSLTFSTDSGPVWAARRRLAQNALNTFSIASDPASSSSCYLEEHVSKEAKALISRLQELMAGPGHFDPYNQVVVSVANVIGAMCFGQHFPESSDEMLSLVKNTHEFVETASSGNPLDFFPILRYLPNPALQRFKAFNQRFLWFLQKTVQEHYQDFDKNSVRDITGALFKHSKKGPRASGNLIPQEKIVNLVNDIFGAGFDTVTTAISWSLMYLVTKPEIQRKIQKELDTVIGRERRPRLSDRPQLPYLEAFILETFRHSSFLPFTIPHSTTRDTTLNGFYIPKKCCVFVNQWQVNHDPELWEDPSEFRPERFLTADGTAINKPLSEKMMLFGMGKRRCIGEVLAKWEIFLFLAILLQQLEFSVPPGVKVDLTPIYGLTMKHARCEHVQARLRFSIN
Consider `COc1ccc(O[C@H]2C=C[C@@H](c3ccccc3)O[C@H]2CO/N=C(/C)CCC(=O)OC[C@@H]2O[C@H](c3ccccc3)C=C[C@@H]2Oc2ccc(OC)cc2)cc1`, for which the activity, negative = inhibition was -1.91% [at 11.4 µM] (inactive).
In the case of `CN(C)c1nc(C#N)nc(N2CCOCC2)n1`, the half-maximal activity concentration (AC50) is 1.58 µM (active).
On to `FC(F)(F)c1nc2ccccc2nc1N/N=C/c1ccc(Cl)cc1`, for which the AC50 is 1.41 µM (active).
In the case of `COCCCNC(=O)Cn1nc(-c2ccccc2OC)ccc1=O`, the AC50 entry is “inactive”.
Still for that read-out and setting: next, `Cc1cccc(NC(=O)CC2Nc3cccc4cccc(c34)NC2=O)c1` (stereo not given): 5.01 µM (active).
With `COc1ccc(C[N+](C)(C)N)cc1OC`, the activity, negative = inhibition was -11.5% [at 11.4 µM] (inactive).
`CCOC(=O)[C@@H](O)Cc1cnc2ccccc2n1`: the AC50 is 3.16 µM (active).
In the case of `CN1CCC(=NNC(=O)CSCc2ccccc2)CC1`, the AC50 was 14.1 µM (active).
With `O=C1Nc2ccccc2/C1=N/c1sc2c(c1C(=O)NCCc1ccccc1)CCCC2`, the AC50 was 2.51 µM (active).
On to `Cc1nc2cc(NC(=O)CSc3nc4c(C)cccc4cc3C#N)ccc2s1`, for which the AC50 was 2.82 µM (active).
Turning to `CC(C)(C)n1ncc2c(=O)n(CC(=O)NCc3ccccc3Cl)cnc21`, the AC50 entry was “inactive”.
Take `C[C@@H](C(=O)Nc1ccc2ccccc2c1)[C@@H]1C[C@@]1(C)[C@@H](NC(=O)Oc1ccc(F)cc1)c1ccccc1`: the AC50 result was “inactive”.
For the compound `CC(C)(C)c1cc(/C=C(\C#N)C(N)=S)cc(C(C)(C)C)c1O`, the AC50 was 12.6 µM (active).
For `N[C@@H](CSCc1ccc(I)cc1)C(=O)O`, the activity, negative = inhibition is -12% [at 2.29 µM] (inactive).
As to `Cc1cc(Oc2ccccc2)nc(-c2ccccc2)n1`, the AC50 was 1.58 µM (active).
Regarding `C[C@H]1COC(=O)[C@H](Cc2ccccc2)NC(=O)[C@@H](C)COC(=O)[C@H](Cc2ccccc2)NC1=O`, the activity, negative = inhibition was 9.1% [at 11.4 µM] (inactive).
Take `COc1ccccc1C(c1nnnn1C(C)(C)C)N1CCCc2ccccc21` (stereo not given): the AC50 entry is “inactive”.
On to `CN1C(=O)NC(c2ccc(O)cc2)C(C(=O)c2cccs2)C1(O)C(F)(F)F` (stereo not given), for which the AC50 entry was “inactive”.
Turning to `Cc1ccc(C)c(NC(=O)NCc2ccc(Cl)cc2)c1`, the AC50 was 0.794 µM (active).
`O=C1[C@H]2[C@H]3[C@H](O)[C@H](O)C/C(=N/OCc4ccccc4)[C@@H]3CC[C@@H]2C(=O)N1C[C@@H]1CCCO1`: the activity, negative = inhibition is 1.8% [at 11.4 µM] (inactive).
With `CC(C)(Oc1ccc(Cl)cc1)C(=O)Nc1ccncc1`, the AC50 is 20 µM (active).
On the same count and under the same terms, as for `CC(C)NC[C@H](O)c1ccc2ccccc2c1`, the figure is 12.6 µM (active); as for `COc1ccccc1OCCN1C(=O)S/C(=C\c2ccco2)C1=O`, 14.1 µM (active).
On the same count and under the same terms, next, `Nc1nonc1-c1nc2ccccc2n1Cc1ccc(F)cc1Cl`: 0.2 µM (active).
The same measure, in the same setting: as for `Cc1cccc(N(CC(=O)NCCSCc2ccco2)S(=O)(=O)c2ccccc2)c1`, the entry is “inactive”.
For `Cc1nnc(NS(=O)(=O)c2ccc(N)cc2)s1`, the activity, negative = inhibition is -3.75% [at 25.6 µM] (inactive).
Turning to `Cc1ccc(N(Cc2ccccc2)Cc2ccccc2)cc1`, the activity, negative = inhibition was -24.2% [at 2.29 µM] (inactive).
Turning to `COc1ccccc1-c1cncnc1NCCc1cnc[nH]1`, the AC50 is 1.26 µM (active).
With `Cc1ccc(S(=O)(=O)N[C@H](CN)C(=O)O)cc1`, the activity, negative = inhibition was -18.5% [at 2.29 µM] (inactive).
`Cn1c(-c2sc(=S)n(-c3ccccc3)c2N)nc2ccccc21`: the AC50 is 0.708 µM (active).
As to `Cc1ccc(S(=O)(=O)N[C@H]2COC(=O)C/C=C\[C@H](C)[C@@H](NS(=O)(=O)c3ccc(C)cc3)COC(=O)C/C=C\[C@@H]2C)cc1`, the activity, negative = inhibition is -10.6% [at 11.4 µM] (inactive).
`Cc1nc2c(C(=O)N3CCOCC3)cnn2c(C)c1Cc1ccc(Cl)cc1`: the half-maximal activity concentration (AC50) was 15.8 µM (active).
For the compound `CCOC(=O)c1cnc2cc(-c3ccc(C(C)(C)C)cc3)nn2c1N`, the AC50 entry was “inactive”.
As to `CCCC(=O)Nc1nnc(Cc2ccccc2)s1`, the AC50 is 12.6 µM (active).
Take `C/C(=N\NC(=O)c1ccc(Cl)cc1)c1cccc(NC(=O)C(C)C)c1`: the AC50 was 3.55 µM (active).
On the same count and under the same terms, as for `C=CCNC(=O)c1cccn1-c1ccsc1C(=O)OC`, the entry is “inactive”.
Consider `Cc1cc(C)nc(Nc2ncc(O)n2-c2ccccc2)n1`, for which the AC50 is 2.82 µM (active).
Consider `O=C(c1ccccc1)[C@@H]1O[C@H]1c1ccc(-c2ccccc2)cc1`, for which the AC50 is 6.31 µM (active).
For `CC(=O)O[C@]1(C)N=NC2(CCCCC2)O1`, the activity, negative = inhibition was -9.6% [at 11.4 µM] (inactive).
With `C=CCNC(=S)N/N=C/c1ccc(OCc2ccccc2)cc1`, the AC50 was 14.1 µM (active).
Still for that read-out and setting: as for `COC(=O)c1ccccc1NC(=O)C1CCN(C(=O)c2ccc(OC)cc2)CC1`, the entry is “inactive”; as for `Cc1cc(C)c(/C=C2/C(=O)Nc3ccccc32)[nH]1`, 0.794 µM (active).
Regarding `COc1ccc(NC(=O)CSc2nc(-c3ccc(C)cc3)cc(C(F)(F)F)c2C#N)cc1`, the AC50 result is “inactive”.
For the compound `Cc1cccc(CNc2nc(-c3ccoc3)nc3ccccc23)c1`, the AC50 was 1.26 µM (active).
For `CS(=O)(=O)Nc1cccc(-c2nc(NCc3ccccc3)c3ccccc3n2)c1`, the AC50 is 2.51 µM (active).
On to `CCC(=O)Nc1ncnc2ncn(C(=O)CC)c12`, for which the activity, negative = inhibition is -5.19% [at 11.4 µM] (inactive).
On to `C[C@@H]1O[C@H]2C3=C(C(=O)[C@H]4O[C@@H]4[C@H]3O)[C@@H]1[C@@H]1[C@@H](C)OC=C3[C@H](O)[C@H]4O[C@@H]4/C(=N\OCc4ccccc4)[C@]312`, for which the activity, negative = inhibition was -0.558% [at 11.4 µM] (inactive).
In the case of `CC(=O)Nc1ccc(S(=O)(=O)N2CCC(N(C)CCC(C)C)CC2)cc1`, the AC50 entry was “inactive”.
In the case of `CC(c1ccccc1C(O)c1ccccc1)N(C)C` (stereo not given), the AC50 result was “inactive”.
Consider `COc1cccc(CNCc2ccc(SC)cc2)c1OC`, for which the AC50 was 15.8 µM (active).
Consider `Cc1cc(=O)oc(C)c1C(=O)NCc1cccnc1`, for which the AC50 is 4.47 µM (active).
As to `CCOC(=O)N1CCN(C(=O)c2ccc(OC)c(OC)c2)CC1`, the AC50 entry is “inactive”.
In the case of `CCSc1nnc(NC(=O)C(C(F)(F)F)C(F)(F)F)s1`, the AC50 was 15.8 µM (active).
Still for that read-out and setting: as for `COc1ccc(C(C)=O)c(OC(=O)c2ccco2)c1`, the figure is 2 µM (active).
For `COc1ccc(S(=O)(=O)n2ccc(-c3cnc(-c4ccccc4)s3)n2)cc1`, the AC50 was 1.12 µM (active).
Take `CCNC(=O)C1CC(=O)OC12CCCCC2` (stereo not given): the AC50 result is “inactive”.
Take `CCN1CCN(c2nc(-c3ccccn3)nc3ccccc23)CC1`: the AC50 is 11.2 µM (active).
Still for that read-out and setting: next, `Cc1nnc(-c2cnn(-c3ccccc3)c2N)n1Cc1ccc(F)cc1`: “inactive”; `COc1ccc(/C=C/c2ccncc2)cc1`: 1.26 µM (active); `COc1ccc(NC(=O)N2CCCC2C(=O)Nc2ccccc2)cc1` (stereo not given): “inactive”.
